Measurements taken from the supplement of paper PMC4466140.

Experiments:
Experiment in all cases: SPOT peptide array binding signal intensity (averaged, normalized) (arbitrary units (background-subtracted, floor 0; scale differs between SH3 domains)); higher = stronger binding of the SH3 domain to the peptide
AgAbp1 = biological target: AgAbp1
How it was run: (§1)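 GST-fused SH3 domains from four yeast species were expressed in E. coli BL21(DE3), purified on glutathione Sepharose and incubated at 10 μg/ml overnight at 4°C in TBS-based blocking buffer on cellulose membranes carrying synthetic 15-mer peptides, with cysteines replaced by serines. Bound protein was detected with anti-GST antibody, an HRP anti-mouse secondary and luminol, then imaged and quantified with Genespotter. Binding signal is the normalized, background-subtracted spot intensity averaged over replicates, in arbitrary units that differ between domains.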

AgBbc1 = biological target: AgBbc1
How it was run: as §1

AgBem1-D1 = biological target: AgBem1-D1
How it was run: as §1

AgBzz1-D1 = biological target: AgBzz1-D1
How it was run: as §1

AgBzz1-D2 = biological target: AgBzz1-D2
How it was run: as §1

AgCyk3 = biological target: AgCyk3
How it was run: as §1

AgFus1 = biological target: AgFus1
How it was run: as §1

AgHof1 = biological target: AgHof1
How it was run: as §1

AgHse1 = biological target: AgHse1
How it was run: as §1

AgLsb1 = biological target: AgLsb1
How it was run: as §1

AgLsb4 = biological target: AgLsb4
How it was run: as §1

AgMyo5 = biological target: AgMyo5
How it was run: as §1

AgNbp2 = biological target: AgNbp2
How it was run: as §1

AgRvs167 = biological target: AgRvs167
How it was run: as §1

AgSho1 = biological target: AgSho1
How it was run: as §1

AgSla1-D1-D2 = biological target: AgSla1-D1-D2
How it was run: as §1

AgSla1-D3 = biological target: AgSla1-D3
How it was run: as §1

CaAbp1-D1 = biological target: CaAbp1-D1
How it was run: as §1

CaAbp1-D2 = biological target: CaAbp1-D2
How it was run: as §1

CaBbc1 = biological target: CaBbc1
How it was run: as §1

CaBem1-D1 = biological target: CaBem1-D1
How it was run: as §1

CaBzz1-D1 = biological target: CaBzz1-D1
How it was run: as §1

CaBzz1-D2 = biological target: CaBzz1-D2
How it was run: as §1

CaCyk3 = biological target: CaCyk3
How it was run: as §1

CaFus1 = biological target: CaFus1
How it was run: as §1

CaHof1 = biological target: CaHof1
How it was run: as §1

CaHse1 = biological target: CaHse1
How it was run: as §1

CaLsb1 = biological target: CaLsb1
How it was run: as §1

CaLsb4 = biological target: CaLsb4
How it was run: as §1

CaMyo5 = biological target: CaMyo5
How it was run: as §1

CaNbp2 = biological target: CaNbp2
How it was run: as §1

CaRvs167 = biological target: CaRvs167
How it was run: as §1

CaRvs167-3 = biological target: CaRvs167-3
How it was run: as §1

CaSho1 = biological target: CaSho1
How it was run: as §1

CaSla1-D1-D2 = biological target: CaSla1-D1-D2
How it was run: as §1

CaSla1-D3 = biological target: CaSla1-D3
How it was run: as §1

ScAbp1 = biological target: ScAbp1
How it was run: as §1

ScBbc1 = biological target: ScBbc1
How it was run: as §1

ScBem1-D1 = biological target: ScBem1-D1
How it was run: as §1

ScBzz1-D1 = biological target: ScBzz1-D1
How it was run: as §1

ScBzz1-D2 = biological target: ScBzz1-D2
How it was run: as §1

ScCyk3 = biological target: ScCyk3
How it was run: as §1

ScFus1 = biological target: ScFus1
How it was run: as §1

ScHof1 = biological target: ScHof1
How it was run: as §1

ScHse1 = biological target: ScHse1
How it was run: as §1

ScLsb1 = biological target: ScLsb1
How it was run: as §1

ScLsb2 = biological target: ScLsb2
How it was run: as §1

ScLsb3 = biological target: ScLsb3
How it was run: as §1

ScLsb4 = biological target: ScLsb4
How it was run: as §1

ScMyo3 = biological target: ScMyo3
How it was run: as §1

ScMyo5 = biological target: ScMyo5
How it was run: as §1

ScNbp2 = biological target: ScNbp2
How it was run: as §1

ScPex13 = biological target: ScPex13
How it was run: as §1

ScRvs167 = biological target: ScRvs167
How it was run: as §1

ScSho1 = biological target: ScSho1
How it was run: as §1

ScSla1-D1-D2 = biological target: ScSla1-D1-D2
How it was run: as §1

ScSla1-D3 = biological target: ScSla1-D3
How it was run: as §1

SpAbp1-D1 = biological target: SpAbp1-D1
How it was run: as §1

SpBbc1 = biological target: SpBbc1
How it was run: as §1

SpBzz1-D1 = biological target: SpBzz1-D1
How it was run: as §1

SpBzz1-D2 = biological target: SpBzz1-D2
How it was run: as §1

SpCyk3 = biological target: SpCyk3
How it was run: as §1

SpHof1 = biological target: SpHof1
How it was run: as §1

SpHof1-2 = biological target: SpHof1-2
How it was run: as §1

SpHof1-3 = biological target: SpHof1-3
How it was run: as §1

SpHse1 = biological target: SpHse1
How it was run: as §1

SpLsb1 = biological target: SpLsb1
How it was run: as §1

SpLsb4 = biological target: SpLsb4
How it was run: as §1

SpMyo1 = biological target: SpMyo1
How it was run: as §1

SpNbp2 = biological target: SpNbp2
How it was run: as §1

SpPex13 = biological target: SpPex13
How it was run: as §1

SpRvs167 = biological target: SpRvs167
How it was run: as §1

SpSla1-D1-D2 = biological target: SpSla1-D1-D2
How it was run: as §1

SpSla1-D3 = biological target: SpSla1-D3
How it was run: as §1

Measured: SPOT peptide array binding signal intensity

FTLPPPPPPPGLDEL
12: ScBzz1-D1
1530: SpBzz1-D1
2: ScBbc1
33.8: CaMyo5
1.5: ScSla1-D3
1880: ScMyo5
491: CaBzz1-D1
0.5: CaHof1 | ScBzz1-D2
1360: ScMyo3
4.5: ScSla1-D1-D2
0.25: ScLsb1
0.833: AgRvs167
1170: AgMyo5
204: ScHof1
23: CaBzz1-D2
3: AgBzz1-D2
1: ScNbp2 | ScPex13
85.8: AgHof1
7: CaSla1-D1-D2
4: AgSla1-D1-D2
not listed: SpBzz1-D2 | SpCyk3 | SpHof1 | SpHof1-2 | SpHof1-3 | SpHse1 | SpLsb1 | SpLsb4 | SpMyo1 | SpNbp2 | SpPex13 | SpRvs167 | SpSla1-D1-D2 | SpSla1-D3
≤ 0: all other assays above

QTREPNEPPPPSPAM
4: AgBzz1-D2
7: ScBzz1-D1
1: ScHof1
1.33: ScRvs167
0.25: CaHof1 | CaLsb1
2: ScSho1 | SpPex13
2210: ScMyo3
1580: ScMyo5
1420: AgMyo5
2.5: AgHof1
108: CaMyo5
13.5: ScLsb3
7.75: SpHof1-2
1.5: AgBzz1-D1 | ScLsb4 | ScSla1-D1-D2
6.5: CaFus1
0.75: CaHse1
1.75: ScPex13
1.67: CaRvs167 | SpRvs167
0.5: CaSla1-D3 | ScLsb1 | SpBzz1-D2 | SpCyk3
1240: SpMyo1
0.667: AgRvs167
8: CaBzz1-D1
≤ 0: all other assays above
